CHO-K1 Ca antag – M1 antagonist counterscreen hit in parental CHO-K1 cells. ATP-induced calcium, Fluo-8 fluorescence. inhibition, % at 3 µM. AID 602250. 360,000 compounds, 0.6% hits;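 active means inhibition above a per-plate cutoff, the plate's mean sample inhibition plus 3 SD, cut at about 24% in these data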;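 further: 0% = DMSO plus EC80 ATP and 100% = DMSO alone without ATP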
CHRM1 PAM – positive allosteric modulators of human M1 muscarinic receptor | P11229 | CHO-K1 hM1, Fluo-8 calcium fluorescence, ACh EC20; 0% = ACh EC20, 100% = maximal ACh | activation, % at 3 µM | 360,000 compounds, 0.088% hits | AID 588819; in the data active means activation above about 19%, passing the limit was not always enough
Target sequence (P11229 whole entry, looked up): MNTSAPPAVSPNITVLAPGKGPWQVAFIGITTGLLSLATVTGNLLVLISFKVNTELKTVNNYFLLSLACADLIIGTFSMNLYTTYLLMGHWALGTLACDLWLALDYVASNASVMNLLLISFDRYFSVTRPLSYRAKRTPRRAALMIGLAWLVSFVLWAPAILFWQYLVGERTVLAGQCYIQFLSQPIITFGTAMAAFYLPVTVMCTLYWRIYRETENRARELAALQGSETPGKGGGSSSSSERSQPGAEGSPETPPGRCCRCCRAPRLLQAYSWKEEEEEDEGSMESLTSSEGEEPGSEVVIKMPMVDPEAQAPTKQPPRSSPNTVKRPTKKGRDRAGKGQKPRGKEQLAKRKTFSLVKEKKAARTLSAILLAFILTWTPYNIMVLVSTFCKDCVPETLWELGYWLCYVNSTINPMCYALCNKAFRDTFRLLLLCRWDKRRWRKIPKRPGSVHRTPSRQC
CHRM1 agonist – agonists of human M1 muscarinic receptor; CHO-K1 hM1, Fluo-8 calcium fluorescence, agonist mode; 0% DMSO, 100% acetylcholine EC100; activation, % at 3 µM; 360,000 compounds, 0.33% hits; AID 588814;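 active means activation above the run's mean compound activation plus 3 SD, cut at about 16% in these data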;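 further: peak over basal fluorescence ratio within a 140 s kinetic read after compound addition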
M1 ag parental – nonselective activator or artifact in parental CHO-K1 cells; 360,000 compounds, 0.48% hits; Fluo-8 calcium fluorescence; scaled to maximal ATP response, vehicle zero; activation, % at 3 µM; AID 602248; in the data active means activation above about 15%;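 further: untransfected CHO-K1 host cells lacking M1 receptor as counterscreen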
CHO-K1 Ca PAM – counter-screen for M1 PAMs: effect in parental CHO-K1 cells. AID 602247. 360,000 compounds, 0.02% hits. ATP EC20, Fluo-8 calcium fluorescence; 0% at ATP EC20, 100% at ATP max. activation, % at 3 µM;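 active means activation above the run cutoff, the mean activation of all test compounds plus 3 SD, cut at about 40% in these data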;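 further: peak over basal fluorescence ratio in a 140 s read after ATP addition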
M1 antag – human CHRM1 antagonism; CHO-K1 hM1, Fluo-8 calcium fluorescence, ACh EC80 antagonist; inhibition, % at 3 µM; 360,000 compounds, 1.3% hits; P11229;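 active means percent inhibition above its own plate's cutoff, namely the mean of that plate's compound wells plus 3 SD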;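 further: peak over basal fluorescence ratio during 140 s after agonist addition; 0% = ACh EC80 plus DMSO and 100% = DMSO alone without agonist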
* hit, by the source's call; . = no result shown. This is a sample that favours compounds with a hit; in the whole collection about 2.4% have one here.

SMILES	CHO-K1 Ca antag	CHRM1 PAM	CHRM1 agonist	M1 ag parental	CHO-K1 Ca PAM	M1 antag
CC1CN(c2nc3c(c(=O)n(Cc4ccc(Cl)cc4)c(=O)n3C)n2C)CC(C)O1 (stereo unspecified)	28*	6	-5	0	-8	-1
CC(SC1=NCCN1S(C)(=O)=O)c1ccccc1 (stereo unspecified)	-14	8	-2	1	10	-11
CC(/C=N\NC(=O)CN1CCN(S(=O)(=O)c2ccc(C)cc2)CC1)=C\c1ccccc1	6	4	-6	1	2	-5
COc1ccccc1CN1C[C@@H]2C[C@@H](c3[nH]c4c(C)cccc4c3C)N3CCC[C@@]23C1=O	-24	10	1	15*	31	-10
COc1ccc(N2CCN(C(=O)CCS(=O)(=O)c3ccc(OC)cc3)CC2)cc1	-11	-1	-5	3	20	2
c1ccc(CCNc2nc(-c3ccncc3)nc3ccccc23)cc1	-5	-14	-4	5	6	35*
CCc1ccc(NC(=O)CSc2nc3ccccc3c(=O)n2CCCC(=O)N2CCCC2)cc1	25*	10	1	0	-4	-6
O=C(CN1C(=O)c2ccccc2S1(=O)=O)N1CCc2ccccc2C1	25*	-10	-2	0	-9	1
CCOC(=O)[C@]12CCC=C1N(Cc1cccc3ccccc13)C(=O)[C@H](CC(=O)NCCCCc1ccccc1)C2	-11	.	.	1	8	.
O=C(CCC(=O)N1CCN(C2CCCCC2)CC1)Nc1nnc(C(F)(F)F)s1	-3	6	4	1	5	4
Cc1ccccc1NC(=O)C[n+]1cc(-c2ccccc2)n2c1CCC2	16	-17	-2	5	-21	50*
COC(=O)c1sc(NC(=O)c2cccc([N+](=O)[O-])c2)c(C(N)=O)c1C	-6	4	-4	0	12	1
CCCNC(=O)C1(C)CCN(Cc2cc(C(F)(F)F)ccc2Cl)C1 (stereo unspecified)	-4	2	-6	0	8	-6
Cc1ccc(C(=O)N/C(=C/c2cccnc2)C(=O)N2CCCCCC2)cc1	47*	11	0	0	9	-18
O=S1(=O)CCOC(CO)CN1Cc1ccc(Cl)c(Cl)c1 (stereo unspecified)	-8	6	-2	1	4	-8
CN(C(=O)CN1C(=O)c2cccc(N)c2C1=O)C1CCCCC1	-12	11	-2	1	-7	-11
N#Cc1ccc(NC(=O)Nc2cccc(C#N)c2)cc1	31*	-8	7	18*	-21	20
N#C/C(=N\Nc1cccc(Cl)c1)C(=O)c1ccccc1	29*	-3	5	5	-3	15
O=C(Nc1ccc(NS(=O)(=O)c2ccc([N+](=O)[O-])cc2)cc1)c1ccco1	-12	1	2	3	7	-5
O=S(=O)(c1ccccc1)N1CCN(Cc2c(O)ccc3ccccc23)CC1	5	-12	-3	4	-6	21
C=CCc1cc(Cl)ccc1OCCCNC(C)CC (stereo unspecified)	-2	-22	-7	2	1	24*
COc1ccc(CN(C(=O)Cc2c[nH]c3ccccc23)C(C(=O)NC2CCCCC2)c2ccc(C)o2)cc1 (stereo unspecified)	-1	-10	-7	2	5	14
Cc1ccc(/C=C2\C(=O)NC(=O)N2C)o1	4	10	-2	0	10	0
CCc1cccc2c1NC(=O)C2(O)CC(=O)c1cccs1 (stereo unspecified)	-3	8	-3	0	7	-5
Cc1cccc(NC(=O)CSc2nnc3ccc(-c4cccnc4)nn23)c1	-11	4	-7	1	10	-17
SMILES	CHO-K1 Ca antag	CHRM1 PAM	CHRM1 agonist	M1 ag parental	CHO-K1 Ca PAM	M1 antag
CN1CCN(c2nc(-c3ccc(Cl)c(Cl)c3)nc3ccccc23)CC1	-4	1	-2	0	1	-5
Cc1cccc(S(=O)(=O)C(C#N)c2nc3ccccc3nc2N2CCCC2)c1 (stereo unspecified)	27*	-5	-2	0	-9	19
CCCCN(CC)C(=O)c1cc2cc3ccc(OC)cc3nc2o1	25*	5	-1	1	-20	-8
Cc1c(C(=O)NCCC2=CCCCC2)oc2ccc(S(=O)(=O)N3CCOCC3)cc12	10	-14	3	6	11	42*
CCN(C(=O)COC(=O)c1ccc([N+](=O)[O-])o1)C1CCCCC1	-2	4	-2	0	-7	5
Cc1[nH]c(C)c(S(=O)(=O)NCCc2ccc(S(N)(=O)=O)cc2)c1C(=O)N1CCCC1	1	0	-1	0	-2	-2
CC(C)c1ccc(C2c3[nH]c4ccccc4c3C[C@H]3C(=O)N(c4ccccc4C(=O)N4CCC[C@H]4C(=O)O)C(=O)N23)cc1 (stereo partly specified)	25*	1	-4	0	-17	-6
CC(Sc1nnc(N)s1)C(=O)c1c(N)n(C)c(=O)n(C)c1=O (stereo unspecified)	14	3	-1	18*	0	1
O=C1NC[C@H](Cc2ccccc2)N(CC2CCN(CCCC3CCCC3)CC2)C1=O	10	-10	-10	0	-12	13
COC(CNC(=O)C1CCCN(S(=O)(=O)c2c(C)noc2/C=C/c2cccs2)C1)OC (stereo unspecified)	-2	6	-2	15*	12	3
COc1ccc2c(c1)C1(Nc3ccccc3-c3nc4ccccc4n31)C(=O)N2 (stereo unspecified)	4	2	0	37*	13	10
O=C(Nc1ccccc1)Nc1ccc(S(=O)(=O)N2CCCCC2)cc1	24*	-10	6	11	4	17
O=C(NCCCN1CCC(Cc2ccccc2)CC1)C1CC(=O)N(C2CCCC2)C1 (stereo unspecified)	5	-22	-12	0	1	33*
COc1ccc(N(C)S(=O)(=O)c2cccc(C(=O)N3CCN(S(=O)(=O)c4ccc(C)cc4)CC3)c2)cc1	9	-9	-1	7	-15	10
CN1CCN(C(=O)c2ccccc2NC(=O)c2ccccc2Br)CC1	-3	8	-1	1	-10	-11
CCOc1ccc(NC(=O)c2ccc(F)c(S(=O)(=O)N3CCCC3)c2)cc1	24*	-11	-2	7	-11	10
COc1ccc(-n2nnnc2C(c2cccc3ccccc23)N2CCN(C/C=C/c3ccccc3)CC2)cc1 (stereo unspecified)	14	-15	-2	0	-10	3
COc1cccc(NC(=O)N(C)C[C@H]2Oc3cc(Br)ccc3S(=O)(=O)N([C@H](C)CO)C[C@H]2C)c1	28*	-12	-3	0	-7	20*

Assay outcomes from PubChem BioAssay.
